Data on eight molecules can be found in PubChem BioAssay (NCI).

Test systems include NCI-H23 lung; NCI-H226 lung; NCI-H322M lung; HOP-62 NSCLC; NCI-H460 lung; HOP-92 NSCLC; NCI-H522 lung; A549/ATCC NSCLC; 786-0 renal; COLO 205 colon; DU-145 prostate; K-562 leukemia; MALME-3M melanoma; MDA-MB-231 breast; RXF 393 renal; SF-268 CNS; SF-295 CNS; SF-539 CNS; UACC-257 melanoma; M14 melanoma.
What all share (assay): NCI-60 one-dose screen, 48 h (100 = growth as untreated, 0 = no growth, -100 = all killed)
Settings in all cases: 10 µM unless noted

Compounds without any hit were thinned out: in the full panel of roughly 83,000, 20% have a hit.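 Note: values are percent growth. 100 is the growth of untreated cells, values between 100 and 0 indicate rising inhibition; between -100 and 0 indicates cell death.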 Unmarked numbers belong to inactive results. Active and inactive are the calls of the source. How the source made its calls: active means growth percent below 10; inactive means the rest.

In the case of `Oc1ccc(CN2CCC(N3CCOCC3)CC2)c2cccnc12`, the growth is 15.2% in the assay with NCI-H23 lung; 64.6% in the assay with NCI-H226 lung; 57% with NCI-H322M lung; 17.2% in the assay with HOP-62 NSCLC; 10.8% in the assay with NCI-H460 lung; -16% (active) in the assay with HOP-92 NSCLC. Further, the growth in the assay on NCI-H522 lung is -14.9% (active); in the assay with A549/ATCC NSCLC, 14.1%; with 786-0 renal, 35.1%; in the assay on COLO 205 colon it was 104%; in the assay on DU-145 prostate, 29.3%; in the assay with K-562 leukemia it was 12.9%. In addition, the growth with MALME-3M melanoma is -0.979% (active); with MDA-MB-231 breast, 31%; in the assay on RXF 393 renal, 13.1%; in the assay with SF-268 CNS, 32.3%; in the assay with SF-295 CNS, 5.68% (active); with SF-539 CNS, 13.6%. Further, the figures for the growth in the assay with UACC-257 melanoma and in the assay on M14 melanoma were 7.47% (active) and 24.2%, respectively.

For the molecule `CC/C=C/C/C=C/C/C=C/C/C=C/C/C=C/C/C=C/CCC(=O)Nc1ccn([C@@H]2O[C@H](CO)[C@@H](O)C2(F)F)c(=O)n1`, the growth is 1.56% (active) with NCI-H23 lung; 8.09% (active) in the assay with NCI-H226 lung; 51.9% in the assay with NCI-H322M lung; 8.82% (active) with HOP-62 NSCLC; 9.01% (active) with NCI-H460 lung; 32.1% in the assay on HOP-92 NSCLC. Moreover, the growth with NCI-H522 lung was 39.8%; with A549/ATCC NSCLC, 17.6%; in the assay on 786-0 renal, 0.0768% (active); with COLO 205 colon, 11.8%; with DU-145 prostate it was 13.8%; with K-562 leukemia, 38.4%. Also, the growth with MALME-3M melanoma was 64.3%; in the assay with MDA-MB-231 breast, 54.9%; in the assay with RXF 393 renal, 24.9%; with SF-268 CNS, 19.1%; in the assay on SF-295 CNS, 16.2%; with SF-539 CNS it was 7.06% (active). Further, the growth in the assay with UACC-257 melanoma was 48.2%; in the assay on M14 melanoma, -22.7% (active).

In the case of `N=c1sc(Cc2ccc(Cl)cc2)cn1CC(=O)c1ccc(F)cc1`, the growth was 82.4% in the assay on NCI-H23 lung; 83% with NCI-H226 lung; 76.4% in the assay with NCI-H322M lung; 102% in the assay with HOP-62 NSCLC; 33.7% in the assay on NCI-H460 lung; 109% in the assay on HOP-92 NSCLC. For the same molecule, the growth with NCI-H522 lung was 63.5%; in the assay with A549/ATCC NSCLC, 66.7%; in the assay on 786-0 renal, 86.5%; in the assay with COLO 205 colon, 145%; with DU-145 prostate, 78.3%; with K-562 leukemia it was 25.6%. The growth is 87.4% with MALME-3M melanoma; 79.7% in the assay on MDA-MB-231 breast; 82.3% in the assay with RXF 393 renal; 81.8% with SF-268 CNS; 64.7% with SF-295 CNS; 85.5% in the assay on SF-539 CNS. The growth with UACC-257 melanoma is 77.5%; in the assay with M14 melanoma, 43.1%.

For `O=C(CCCCCCN1CC(=O)N2[C@@H](c3ccccc3Cl)c3[nH]c4ccccc4c3C[C@H]2C1=O)NO`, the growth with NCI-H23 lung was 76.8%; in the assay with NCI-H226 lung, 95.4%; in the assay on NCI-H322M lung, 81.8%; with HOP-62 NSCLC, 73.3%; with NCI-H460 lung, 67.8%; with HOP-92 NSCLC, -6.12% (active). For the same molecule, the growth in the assay with NCI-H522 lung is 28.8%; in the assay on A549/ATCC NSCLC, 97%; in the assay with 786-0 renal, 83.8%; in the assay on COLO 205 colon, 59.6%; with DU-145 prostate, 77.2%; in the assay with K-562 leukemia it was 25.7%. Moreover, the growth in the assay with MALME-3M melanoma was 21.9%; in the assay on MDA-MB-231 breast it was 63.1%; in the assay on RXF 393 renal, 61.3%; in the assay with SF-268 CNS, 89.9%; in the assay on SF-295 CNS, 80.3%; with SF-539 CNS it was 60%. In addition, the growth was 51.7% in the assay on UACC-257 melanoma and 49.3% in the assay with M14 melanoma.

On to `NS(=O)(=O)c1cnccc1Sc1ccncc1S(N)(=O)=O`, for which the growth in the assay with NCI-H23 lung is 96.5%; with NCI-H226 lung, 95.2%; with NCI-H322M lung, 124%; in the assay on HOP-62 NSCLC it was 91.7%; with NCI-H460 lung it was 108%; with HOP-92 NSCLC, 92.1%. In addition, the growth in the assay on NCI-H522 lung was 115%; with A549/ATCC NSCLC, 109%; in the assay with 786-0 renal, 100%; in the assay with COLO 205 colon it was 98.8%; in the assay with DU-145 prostate, 102%; in the assay with K-562 leukemia it was 76.3%. Further, the growth in the assay on MALME-3M melanoma was 91.1%; in the assay with MDA-MB-231 breast, 111%; in the assay with RXF 393 renal, 108%; in the assay with SF-268 CNS, 107%; in the assay on SF-295 CNS it was 130%; in the assay on SF-539 CNS, 93%. Moreover, the growth in the assay with UACC-257 melanoma was 111%; in the assay with M14 melanoma, 100%.

On to `O=C1/C(=C/c2ccc(F)cc2)C=C(c2ccccc2)N1CCc1ccccc1`, for which the growth in the assay on NCI-H23 lung was 70.8%; in the assay with NCI-H226 lung, 51.9%; with NCI-H322M lung it was 65.6%; in the assay with HOP-62 NSCLC it was -3.68% (active); with NCI-H460 lung it was 61.3%; in the assay on HOP-92 NSCLC it was 7.45% (active). Also, the growth in the assay with NCI-H522 lung was 42.9%; in the assay on A549/ATCC NSCLC, 40.8%; in the assay on 786-0 renal it was 27.6%; in the assay on COLO 205 colon, 71.9%; with DU-145 prostate it was 81.6%; with K-562 leukemia, 71.4%. Besides, the growth was 39.1% in the assay with MALME-3M melanoma; 57.5% with MDA-MB-231 breast; 56.2% with RXF 393 renal; 74.2% in the assay with SF-268 CNS; 35.9% in the assay on SF-295 CNS; 79.5% in the assay on SF-539 CNS. Besides, the growth with UACC-257 melanoma is 38.6%; with M14 melanoma, 46%.

In the case of `O=C(Nc1cccc(Cl)c1)c1cc(N=Nc2ccc([N+](=O)[O-])cc2Cl)ccc1O`, the growth with NCI-H23 lung is 63%; in the assay with NCI-H226 lung, 97%; with NCI-H322M lung, 94.2%; with HOP-62 NSCLC, 72.9%; with NCI-H460 lung, 39.6%; in the assay on HOP-92 NSCLC it was 28.3%. Further, the growth in the assay with NCI-H522 lung was -16.5% (active); in the assay with A549/ATCC NSCLC it was 67.8%; in the assay with 786-0 renal, 59.1%; in the assay on COLO 205 colon it was 82.2%; in the assay with DU-145 prostate, 116%; in the assay with K-562 leukemia, 26.3%. Further, the growth is 43.7% with MALME-3M melanoma; 64.1% in the assay on MDA-MB-231 breast; 29.6% with RXF 393 renal; 90.6% in the assay with SF-268 CNS; 55.1% in the assay on SF-295 CNS; 54.2% in the assay on SF-539 CNS. Also, the values for the growth in the assay on UACC-257 melanoma and with M14 melanoma were -1.95% (active) and 103%, respectively.

As for `CC1=C([Se]CC(OC(=O)CC[Se]c2ccccc2)C(=O)NCCCCCC(=O)OCc2ccccc2)C(=O)c2ccccc2C1=O` (stereo not given), the growth was 10% in the assay with NCI-H23 lung; 46% with NCI-H226 lung; 2.53% (active) with NCI-H322M lung; -15.1% (active) with HOP-62 NSCLC; 21.6% in the assay with NCI-H460 lung; -5.98% (active) in the assay with HOP-92 NSCLC. Further, the growth was 52.7% in the assay on NCI-H522 lung; 11.9% with A549/ATCC NSCLC; 58.2% with 786-0 renal; 105% in the assay with COLO 205 colon; 22.1% in the assay on DU-145 prostate; 39.5% in the assay on K-562 leukemia. Moreover, the growth in the assay with MALME-3M melanoma is -31.3% (active); in the assay with MDA-MB-231 breast, 32.3%; with RXF 393 renal, 35%; with SF-268 CNS it was 4.54% (active); with SF-295 CNS, -7.86% (active); in the assay with SF-539 CNS, 15.3%. Further, the growth in the assay with UACC-257 melanoma was 35.9%; with M14 melanoma it was -36.8% (active).
